Results taken from PubChem BioAssay (NCATS).
Results filed as inconclusive are left out. A call without a number means that no potency is given here. Values without a mark were called inactive. Active and inactive are the calls of the source. The call rests on the fitted dose curve; in most records, active means well fitted curve in the direction sought with a large enough effect; inconclusive means small, poorly fitted or top-dose-only effect, or another doubt; inactive means no such curve, though single readings can be large; an effect the other way counts as inactive or inconclusive.

Legend:
[1] = molecular target: Calcium and integrin-binding protein 1 (Homo sapiens) (UniProt Q99828); assay: Primary qHTS for Identification of Calcium Integrin Binding Protein 1 (CIB1) Competitor (AID 1508620);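 further: GST tagged CIB1 binding a fluorescein labelled alphaIIb integrin peptide tracer; top concentration of the series differs between compounds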
Chain of Calcium and integrin-binding protein 1 (Homo sapiens) (Q99828 whole entry, looked up): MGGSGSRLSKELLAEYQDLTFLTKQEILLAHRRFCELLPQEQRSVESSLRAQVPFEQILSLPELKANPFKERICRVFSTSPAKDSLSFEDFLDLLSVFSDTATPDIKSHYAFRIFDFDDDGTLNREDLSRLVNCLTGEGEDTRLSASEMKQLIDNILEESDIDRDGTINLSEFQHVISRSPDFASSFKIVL
Summary of the method: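 Fluorescence polarization competition: GST-tagged CIB1 (1 uM final) preincubated with compound 15 min at room temperature, then FITC-labelled alphaIIb peptide (100 nM final) added. After 15 min at room temperature, polarization read at Ex 480/Em 540.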

[2] = Primary qHTS for inhibitors of nuclear receptor binding SET domain protein 2 (NSD2) in an isogenic RCH-ACV NSD2 p.E1099K mutant (9B) (AID 1645876); further: nearly all actives have a fitted effect of over 70% in size
[3] = Primary qHTS for inhibitors of nuclear receptor binding SET domain protein 2 (NSD2) in an RCH-ACV wild type WT cells (2C) (AID 1645877); further: nearly all actives have a fitted effect of over 70% in size

Structure (SMILES)	Potency [1]	Potency [2]	activity change, negative = viability loss [2]	Potency [3]
C=C1CCC2C(C)(C)CC(=O)CC2(C)C1CCC(C)CCO (configuration not stated)	inactive	inactive	–	–
O=C(Cc1ccccc1)OC[C@H]1O[C@H](O[C@H]2O[C@H](CO)[C@@H](O)[C@H](O)[C@H]2O)[C@H](O)[C@@H](O)[C@@H]1O	inactive	inactive	–	–
COc1c2ccoc2nc2c(OC)c(O[C@@H]3O[C@@H](C)[C@H](O)[C@@H](O[C@@H]4O[C@H](CO)[C@@H](O)[C@H](O)[C@H]4O)[C@H]3OC(C)=O)ccc12	inactive	inactive	–	–
C=C1CC/C=C(/CO)C(=O)C[C@@H]2[C@@H]1C[C@@]2(C)COC(C)=O	inactive	inactive	–	–
C[C@]1(OC(=O)/C=C\c2ccc(O)cc2)C[C@@H](O)[C@]2(O)C=CO[C@@H](O[C@@H]3O[C@H](CO)[C@@H](O)[C@H](O)[C@H]3O)C12 (some centres not stated)	inactive	inactive	–	–
C=C1C(OC(C)=O)C(=O)C2C(C)(C)C(O)CCC2(C)C1CC(OC(C)=O)/C(C)=C/COC(C)=O (configuration not stated)	inactive	inactive	–	–
C[C@H]1CC[C@@]2(OC1)O[C@H]1CC3C4CC[C@H]5C[C@@H](O[C@@H]6O[C@H](CO)[C@H](O[C@@H]7O[C@H](CO)[C@@H](O)[C@H](O[C@@H]8OC[C@@H](O)[C@H](O)[C@H]8O)[C@H]7O[C@@H]7O[C@H](CO)[C@@H](O)[C@H](O)[C@H]7O)[C@H](O)[C@H]6O)[C@H](O)C[C@]5(C)C4=CC(=O)[C@]3(C)[C@H]1[C@@H]2C (some centres not stated)	inactive	–	-21.3% [at 9.23 µM]	–
Cc1ccccc1N1CCN(S(=O)(=O)C[C@]23CC[C@H](C[C@@H]2NC(=O)[C@@H](N)CCS(C)(=O)=O)C3(C)C)CC1	inactive	inactive	–	–
CC12CC34CC(O)C5C(CO)(CO)CC(=O)CC5(C)C3CC1C2C4 (configuration not stated)	inactive	inactive	–	–
COc1cnc(-n2cnc(C)n2)c2[nH]cc(C(=O)C(=O)N3CCN(C(=O)c4ccccc4)CC3)c12	inactive	inactive	–	–
CCCC1=CC2=C(CO1)C(=O)C(C)(O)C(OC(=O)c1c(C)cc(OC)cc1O)C2 (configuration not stated)	inactive	inactive	–	–
COc1cc(/C=C/C(=O)OCC2OC(OC3(CO)OC(CO)C(O)C3O)C(O)C(O)C2O)ccc1O (configuration not stated)	inactive	inactive	–	–
C[C@]1(OC(=O)/C=C/c2ccc(O)cc2)C[C@@H](O)[C@]2(O)C=CO[C@@H](O[C@@H]3O[C@H](CO)[C@@H](O)[C@H](O)[C@H]3O)C12 (some centres not stated)	inactive	inactive	–	–
O=C(O)/C=C/c1ccc2occc2c1O[C@@H]1O[C@H](CO)[C@@H](O)[C@H](O)[C@H]1O	inactive	inactive	–	inactive
O=C(C[C@@H]1C(C(=O)O)=CO[C@@H](O[C@@H]2O[C@H](CO)[C@@H](O)[C@H](O)[C@H]2O)/C1=C\CO)OCCc1ccc(O)cc1	inactive	inactive	–	inactive
CC(O)C/C=C/C=C/C(=O)OC1C=C2COC(=O)C2(O)C2(C)CCCC(C)(C)C12 (configuration not stated)	inactive	inactive	–	–
CC(O)C(O)/C=C/C=C/C(=O)O[C@@H]1C=C(C(=O)O)[C@](O)(CO)[C@@]2(C)CCCC(C)(C)[C@H]12 (some centres not stated)	inactive	inactive	–	inactive
CC1=C2CC(=O)C(C)CC/C=C(\C)CC2(O)OC1=O (configuration not stated)	inactive	inactive	–	inactive
C=C1CCC2C(C)(C(=O)OC)CCCC2(C)C1CCC1=CCOC1=O (configuration not stated)	inactive	inactive	–	–
